Assay results: PubChem BioAssay (EPA / NIEHS)
Where “and” joins values, the source holds several entries; their conditions need not be identical. Equal values may be shown once. The source holds several records for some structures; these can differ, active in one and inactive in another. Calls of active or inactive are those of the source. How the source made its calls: active means hit-call score of the fitted dose curve at least 0.9, where 1 is the maximum; inactive means score below 0.9.

Read-out: not listed separately
Experiment: BSK_BE3C_SRB: Viability Assessment in the BioMAP Diversity Plus: BE3C Assay (AID 2283028);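 on AC50: fitted both ways so AC50 may mark signal gain or loss versus DMSO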
Settings: primary human bronchial epithelial cells
In short: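 Cytotoxicity read-out: SRB (0.1%) staining of TCA-fixed (10%) human lung bronchial epithelial cells, absorbance 560 nm, 24 h post-dosing. Curves fitted both directions relative to DMSO.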

| SMILES | outcome | AC50 |
| --- | --- | --- |
| O=C(O)C(F)(F)C(F)(F)C(F)(F)C(F)(F)C(F)(F)C(F)(F)C(F)(F)C(F)(F)C(F)(F)C(F)(F)C(F)(F)C(F)(F)F | inactive |  |
| O=S(=O)(O)C(F)(F)C(F)(F)C(F)(F)C(F)(F)C(F)(F)C(F)(F)C(F)(F)F | inactive |  |
| FC(F)(F)C(F)(F)C(F)(F)C(F)(F)CCI | inactive |  |
| O=C(O)C(F)(F)C(F)(F)C(F)(F)C(F)(F)C(F)(F)C(F)(F)C(F)(F)C(F)(F)Cl |  | 41.3 µM (active) and 29.4 µM (active) |
| Cc1ccc(S(=O)(=O)OCC(F)(F)C(F)(F)C(F)(F)C(F)(F)C(F)(F)C(F)F)cc1 | inactive |  |
| FC(F)(F)C(F)(F)C(F)(F)CI | inactive |  |
| O=C(O)C(F)(F)C(F)(F)C(F)(F)C(F)(F)F | inactive |  |
| Nc1ccc([N+](=O)[O-])cc1O | inactive |  |
| FC(F)(F)C(F)(F)C(F)(F)C(F)(F)C(F)(F)CCI | inactive |  |
| O=C(O)C(F)(F)C(F)(F)C(F)(F)C(F)(F)C(F)(F)C(F)(F)C(F)(F)C(F)(F)C(F)(F)C(F)(F)C(F)(F)C(F)(F)C(F)(F)F | inactive |  |
| CCCCCCCCCCCCCCCC[N+](C)(C)Cc1ccccc1 |  | 5.04 µM (active) |
| OCC(F)(F)C(F)(F)C(F)(F)F | inactive |  |
| O=C(O)C(F)(F)C(F)(F)F | inactive |  |
| CCc1c(Br)c(Br)c(Br)c(Br)c1Br | inactive |  |
| O=C(O)C(F)(OC(F)(F)C(F)(OC(F)(F)C(F)(F)C(F)(F)F)C(F)(F)F)C(F)(F)F (configuration not stated) | inactive |  |
| Oc1ccc(Nc2ccccc2)cc1 | inactive |  |
| C=CC(F)(F)C(F)(F)C(F)(F)C(F)(F)C(F)(F)C(F)(F)C(F)(F)C(F)(F)C=C | inactive |  |
| FC(F)(F)C(F)(F)C(F)(F)C(F)(F)C(F)(F)C(F)(F)C(F)(F)C(F)(F)F | inactive |  |
| N=C(N)C(F)(F)C(F)(F)C(F)(F)C(F)(F)C(F)(F)C(F)(F)C(F)(F)F | inactive |  |
| FC(F)(F)C(F)(F)C(F)(F)C(F)(F)C(F)(F)C(F)(F)CC1CO1 (configuration not stated) | inactive |  |

Read-out: Thrombomodulin, THBD (gene 7056)
Experiment: BSK_3C_Thrombomodulin: BioMAP Diversity Plus: 3C Assay for Thrombomodulin Biomarker Activity (AID 2283029)
Settings: primary human endothelial cells (HUVEC); actives raise or lower the signal
In short: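 Primary human umbilical vein endothelial cells (3C system) were exposed to chemical for 24 h, then thrombomodulin levels were measured by ELISA. Activity was fitted bidirectionally against the DMSO negative control as baseline.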

| SMILES | AC50 | outcome |
| --- | --- | --- |
| O=C(O)C(F)(F)C(F)(F)C(F)(F)C(F)(F)C(F)(F)C(F)(F)C(F)(F)C(F)(F)C(F)(F)C(F)(F)C(F)(F)C(F)(F)F | 0.928 µM (active) | inactive |
| O=S(=O)(O)C(F)(F)C(F)(F)C(F)(F)C(F)(F)C(F)(F)C(F)(F)C(F)(F)F |  | inactive |
| FC(F)(F)C(F)(F)C(F)(F)C(F)(F)CCI |  | inactive |
| O=C(O)C(F)(F)C(F)(F)C(F)(F)C(F)(F)C(F)(F)C(F)(F)C(F)(F)C(F)(F)Cl | 48.5 µM (active) and 45.4 µM (active) |  |
| Cc1ccc(S(=O)(=O)OCC(F)(F)C(F)(F)C(F)(F)C(F)(F)C(F)(F)C(F)F)cc1 |  | inactive |
| FC(F)(F)C(F)(F)C(F)(F)CI |  | inactive |
| O=C(O)C(F)(F)C(F)(F)C(F)(F)C(F)(F)F | 31.2 µM (active) | inactive |
| Nc1ccc([N+](=O)[O-])cc1O |  | inactive |
| FC(F)(F)C(F)(F)C(F)(F)C(F)(F)C(F)(F)CCI |  | inactive |
| O=C(O)C(F)(F)C(F)(F)C(F)(F)C(F)(F)C(F)(F)C(F)(F)C(F)(F)C(F)(F)C(F)(F)C(F)(F)C(F)(F)C(F)(F)C(F)(F)F |  | inactive |
| CCCCCCCCCCCCCCCC[N+](C)(C)Cc1ccccc1 | 5.17 µM (active) |  |
| OCC(F)(F)C(F)(F)C(F)(F)F |  | inactive |
| O=C(O)C(F)(F)C(F)(F)F |  | inactive |
| CCc1c(Br)c(Br)c(Br)c(Br)c1Br |  | inactive |
| O=C(O)C(F)(OC(F)(F)C(F)(OC(F)(F)C(F)(F)C(F)(F)F)C(F)(F)F)C(F)(F)F (configuration not stated) |  | inactive |
| Oc1ccc(Nc2ccccc2)cc1 |  | inactive |
| C=CC(F)(F)C(F)(F)C(F)(F)C(F)(F)C(F)(F)C(F)(F)C(F)(F)C(F)(F)C=C |  | inactive |
| FC(F)(F)C(F)(F)C(F)(F)C(F)(F)C(F)(F)C(F)(F)C(F)(F)C(F)(F)F |  | inactive |
| N=C(N)C(F)(F)C(F)(F)C(F)(F)C(F)(F)C(F)(F)C(F)(F)C(F)(F)F |  | inactive |
| FC(F)(F)C(F)(F)C(F)(F)C(F)(F)C(F)(F)C(F)(F)CC1CO1 (configuration not stated) |  | inactive |
